Data from PubChem BioAssay (Tox21).
Records with an inconclusive call do not appear. Active and inactive are the calls of the source. Unless noted, calls follow the shape of the full dose curve.

Tests used:
[1] = Nuclear factor erythroid 2-related factor 2/antioxidant responsive element (Nrf2/ARE) small molecule agonists: qHTS cell viability counter screen in human keratinocytes (AID 1919968; active = well fitted curve in the direction sought with a large enough effect in the repeat runs; an effect the other way counts as inactive or inconclusive; also: nearly all actives have a fitted effect of over 55% in size)
How it was run: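 Stably transfected HaCaT (KeratinoSens), 1,500/well. Test agents in DMSO were applied for 23 h, 37 C/5% CO2. CellTiter-Fluor was incubated 1 h before the fluorescence read.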

[2] = Nuclear factor erythroid 2-related factor 2/antioxidant responsive element (Nrf2/ARE) small molecule agonists: luciferase reporter gene qHTS assay in human keratinocytes (AID 1919969); also: nearly all actives have a fitted effect of over 35% in size
[3] = target: Gonadotropin-releasing hormone receptor (Homo sapiens) (UniProt P30968); assay: Human gonadotropin-releasing hormone receptor (GnRHR) small molecule agonists, calcium flux assay in GnRHR-HEK293 cells (AID 1920063); also: nearly all actives have a fitted effect of over 35% in size
Chain of Gonadotropin-releasing hormone receptor (Homo sapiens) (P30968 whole entry, looked up): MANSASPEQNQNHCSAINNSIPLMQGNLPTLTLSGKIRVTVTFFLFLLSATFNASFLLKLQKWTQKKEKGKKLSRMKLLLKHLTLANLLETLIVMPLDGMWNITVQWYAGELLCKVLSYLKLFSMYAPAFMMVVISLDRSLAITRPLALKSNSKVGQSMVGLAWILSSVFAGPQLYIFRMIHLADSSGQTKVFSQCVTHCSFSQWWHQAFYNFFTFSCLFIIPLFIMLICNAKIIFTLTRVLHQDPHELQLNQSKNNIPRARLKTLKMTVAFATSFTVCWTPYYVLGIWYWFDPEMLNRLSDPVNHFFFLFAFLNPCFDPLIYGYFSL
How it was run: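 Stable human GnRHR HEK293 line. 18 h plating, then calcium dye for 1 h at 37 C. Agonist-mode compound addition from DMSO stocks; fluorescence monitored 3 min.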

[4] = target: KiSS-1 receptor (Homo sapiens) (UniProt Q969F8); assay: Human kisspeptin (KISS1R) small molecule agonists, calcium flux assay in KISS1R-HEK293 cells (AID 1920064; active = well fitted curve in the direction sought with a large enough effect in the repeat runs; an effect the other way counts as inactive or inconclusive)
Chain of KiSS-1 receptor (Homo sapiens) (Q969F8 whole entry, looked up): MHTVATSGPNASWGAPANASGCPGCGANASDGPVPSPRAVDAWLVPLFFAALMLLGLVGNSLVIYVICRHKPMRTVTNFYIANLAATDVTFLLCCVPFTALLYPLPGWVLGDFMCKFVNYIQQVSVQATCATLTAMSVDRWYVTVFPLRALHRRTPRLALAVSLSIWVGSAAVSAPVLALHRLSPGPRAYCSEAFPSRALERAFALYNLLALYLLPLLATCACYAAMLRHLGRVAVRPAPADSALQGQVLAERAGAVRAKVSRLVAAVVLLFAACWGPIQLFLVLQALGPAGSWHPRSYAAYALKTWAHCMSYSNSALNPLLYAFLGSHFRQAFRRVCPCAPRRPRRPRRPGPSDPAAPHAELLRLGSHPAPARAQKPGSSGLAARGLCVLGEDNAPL
How it was run: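 After overnight (18 h) culture at 37 C/5% CO2, human KISS1R-HEK293 cells received calcium dye for 1 h, then test compound; emission at 540 nm (excitation 480 nm) was tracked for 3 min.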

[5] = G protein-coupled receptor (GPCR) small molecule agonists, calcium flux assay: HEK293 wild type cell line counter screen (AID 1920065)
How it was run: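 Following 18 h incubation at 37 C/5% CO2, plates got calcium dye for 1 h; compounds, ATP or DMSO were then pinned in and fluorescence followed kinetically (480/540 nm).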

[6] = p53 small molecule agonists, cell-based qHTS assay with human liver microsomes (AID 1963577);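 also: p53 response element beta-lactamase reporter cells with liver microsomes plus NADPH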
How it was run: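 With metabolic activation: human liver microsomes (0.5 mg/mL final) plus NADPH (0.5 mg/mL final) added alongside compounds to p53RE-bla cells; 16 h 37 C exposure; beta-lactamase read by LiveBLAzer fluorescence.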

[7] = p53 small molecule agonists, cell-based qHTS assay with rat liver microsomes (AID 1963578)
How it was run: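 Metabolic activation by rat liver microsomes and NADPH, each 0.5 mg/mL final, added right after compounds to p53RE-bla reporter cells (4,000/well, plated 5 h earlier). 16 h at 37 C, then LiveBLAzer substrate for 2 h at room temperature in the dark; fluorescence read-out.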

[8] = p53 small molecule agonists, cell-based qHTS assay with human liver microsomes: qHTS cell viability counter screen (AID 1963579); also: nearly all actives have a fitted effect of over 45% in size
How it was run: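 Metabolic activation used human liver microsomes and NADPH, both 0.5 mg/mL final, over 16 hours at 37 C on p53RE-bla cells (4,000/well). Cytotoxicity measured by CellTiter-Glo luminescence, 30 min at room temperature.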

[9] = p53 small molecule agonists, cell-based qHTS assay: qHTS cell viability counter screen (AID 1963581); also: nearly all actives have a fitted effect of over 45% in size
How it was run: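 qHTS counter screen: 16 h compound exposure at 37 C of p53RE-bla HCT-116 cells (4,000 per well, seeded 5 h prior), cell viability by ATP luminescence.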

[10] = p53 small molecule agonists, cell-based qHTS assay (AID 1963582; active = well fitted activation curve with a large enough effect in the signal ratio in the repeat runs, not every such curve was filed as active; the % refers to the signal ratio)
How it was run: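 Measured: fluorescence from cleaved LiveBLAzer substrate. System: p53RE-bla cells, 16 h compound treatment at 37 C, 2 h substrate step at room temperature.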

[11] = target: 5-hydroxytryptamine receptor 2A (Homo sapiens) (UniProt P28223); assay: 5-hydroxytryptamine receptor 2A (HTR2A) small molecule agonists, cell-based qHTS assay (AID 1963587); also: nearly all actives have a fitted effect of over 30% in size
Chain of 5-hydroxytryptamine receptor 2A (Homo sapiens) (P28223 whole entry, looked up): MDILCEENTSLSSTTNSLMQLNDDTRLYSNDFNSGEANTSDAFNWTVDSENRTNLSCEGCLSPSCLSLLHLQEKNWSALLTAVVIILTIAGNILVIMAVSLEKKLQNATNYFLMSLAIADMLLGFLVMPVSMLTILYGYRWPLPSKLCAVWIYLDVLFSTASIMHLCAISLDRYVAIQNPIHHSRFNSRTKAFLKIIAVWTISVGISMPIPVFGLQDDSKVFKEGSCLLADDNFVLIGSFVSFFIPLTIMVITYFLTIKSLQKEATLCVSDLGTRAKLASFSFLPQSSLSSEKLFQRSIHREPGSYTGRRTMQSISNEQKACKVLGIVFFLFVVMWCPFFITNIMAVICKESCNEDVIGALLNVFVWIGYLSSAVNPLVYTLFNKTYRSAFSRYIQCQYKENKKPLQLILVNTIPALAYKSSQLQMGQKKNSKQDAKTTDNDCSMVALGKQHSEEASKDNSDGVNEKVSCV
How it was run: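 Kinetic calcium-flux fluorescence (2 min, 1 sec intervals) after compound addition in agonist mode. HTR2A-CHO cells were cultured 18 h, then dye-loaded 1 h at 37 C.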

[12] = target: Muscarinic acetylcholine receptor M1 (Homo sapiens) (UniProt P11229); assay: Cholinergic receptor muscarinic 1 (CHRM1) small molecule antagonists, cell-based qHTS assay (AID 1963588); also: nearly all actives have a fitted effect of over 40% in size
Chain of Muscarinic acetylcholine receptor M1 (Homo sapiens) (P11229 whole entry, looked up): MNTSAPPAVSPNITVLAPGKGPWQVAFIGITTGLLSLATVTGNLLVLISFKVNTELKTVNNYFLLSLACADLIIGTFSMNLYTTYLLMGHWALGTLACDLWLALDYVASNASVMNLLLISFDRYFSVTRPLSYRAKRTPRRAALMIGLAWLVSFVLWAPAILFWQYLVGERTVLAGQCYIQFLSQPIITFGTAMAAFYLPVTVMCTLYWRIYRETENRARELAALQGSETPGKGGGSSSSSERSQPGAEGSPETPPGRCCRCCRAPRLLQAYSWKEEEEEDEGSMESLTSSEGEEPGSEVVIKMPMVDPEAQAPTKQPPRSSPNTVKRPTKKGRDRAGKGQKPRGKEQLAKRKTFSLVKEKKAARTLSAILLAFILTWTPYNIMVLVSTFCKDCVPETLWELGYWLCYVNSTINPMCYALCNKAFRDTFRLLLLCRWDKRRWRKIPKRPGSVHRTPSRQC
How it was run: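 Compounds were tested at 15 concentrations in three independent runs. Dye-loaded CHRM1-CHO cells were exposed 5 min at room temperature before stimulation by acetylcholine added at 50nM. Intracellular calcium was read kinetically on FDSS for 3 min.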

[13] = target: Muscarinic acetylcholine receptor M1 (Homo sapiens) (UniProt P11229); assay: Cholinergic receptor muscarinic 1 (CHRM1) small molecule agonists, cell-based qHTS assay (AID 1963589); also: nearly all actives have a fitted effect of over 35% in size
How it was run: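 Kinetic fluorescence (1 s intervals) of calcium-sensitive dye in human M1 CHO cells after compound addition; cells pre-incubated 18 h at 37 C/5% CO2 and dye-loaded 1 h.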

[14] = cAMP Responsive Elements (CRE) small molecule agonists, cell-based qHTS assay (AID 1963590)
How it was run: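 Test agents in DMSO were incubated 3 h at 37 C/5% CO2 with CRE-bla HEK 293T cells seeded 18 h earlier; LiveBLAzer B/G FRET substrate was added and read after 2 h at room temperature.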

[15] = cAMP Responsive Elements (CRE) small molecule antagonists, cell-based qHTS assay (AID 1963591; active = well fitted inhibition curve with a large enough effect in the signal ratio in the repeat runs, not every such curve was filed as active; the % refers to the signal ratio)
How it was run: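 Reporter line CRE-bla HEK 293T in dialyzed-FBS DMEM; cells preincubated 18 h, treated 3 h with compound plus NKH477 (0.25 uM final); LiveBLAzer FRET, 2 h RT.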

[16] = target: Beta-2 adrenergic receptor (Homo sapiens) (UniProt P07550); assay: Adrenergic beta2 receptor (ADRB2) small molecule antagonists, cell-based qHTS assay (AID 1963592); also: series mostly up to about 92 µM; nearly all actives have a fitted effect of over 50% in size
Chain of Beta-2 adrenergic receptor (Homo sapiens) (P07550 whole entry, looked up): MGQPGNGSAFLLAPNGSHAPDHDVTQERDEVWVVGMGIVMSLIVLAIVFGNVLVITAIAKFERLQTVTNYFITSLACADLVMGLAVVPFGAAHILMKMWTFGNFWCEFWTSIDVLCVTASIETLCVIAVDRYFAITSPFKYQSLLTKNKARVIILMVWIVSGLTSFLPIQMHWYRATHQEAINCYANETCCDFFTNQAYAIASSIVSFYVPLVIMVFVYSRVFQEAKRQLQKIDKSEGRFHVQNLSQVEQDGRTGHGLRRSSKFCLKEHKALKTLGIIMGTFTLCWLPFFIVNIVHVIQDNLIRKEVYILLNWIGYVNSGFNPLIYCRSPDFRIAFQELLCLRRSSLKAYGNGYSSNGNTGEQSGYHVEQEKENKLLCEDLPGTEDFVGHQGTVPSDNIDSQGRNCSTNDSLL
How it was run: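 Assay format: CHO-ADRB2 cells, 18-20hr seeding at 37C/5% CO2, then compound plus 1nM isoproterenol agonist mix for 0.5hr RT. Homogeneous time-resolved fluorescence cAMP detection after 1hr, expressed as 665/615 nm ratio.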

[17] = target: D(2) dopamine receptor (Homo sapiens) (UniProt P14416); assay: Dopamine D2 receptor (DRD2) small molecule agonists, cell-based qHTS assay (AID 1963594); also: nearly all actives have a fitted effect of over 35% in size
Chain of D(2) dopamine receptor (Homo sapiens) (P14416 whole entry, looked up): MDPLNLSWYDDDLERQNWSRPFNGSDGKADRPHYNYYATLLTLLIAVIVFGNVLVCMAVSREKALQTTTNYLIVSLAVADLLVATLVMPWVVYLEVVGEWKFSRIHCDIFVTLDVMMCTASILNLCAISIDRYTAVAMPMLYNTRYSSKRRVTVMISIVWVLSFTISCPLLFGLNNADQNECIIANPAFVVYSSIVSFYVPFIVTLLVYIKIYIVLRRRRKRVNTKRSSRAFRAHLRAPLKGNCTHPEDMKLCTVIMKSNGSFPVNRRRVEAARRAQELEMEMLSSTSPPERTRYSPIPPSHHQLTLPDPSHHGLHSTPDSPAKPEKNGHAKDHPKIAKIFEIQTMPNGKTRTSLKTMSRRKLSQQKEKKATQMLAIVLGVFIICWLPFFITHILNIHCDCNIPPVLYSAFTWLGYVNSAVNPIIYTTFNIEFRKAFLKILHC
How it was run: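 cAMP accumulation in DRD2-HEK293 cells measured by HTRF after 1 h detection; compounds added 10 min before NKH477 (200nM […]) forskolin-analogue stimulation, 30 min at room temperature, with Ro20-1724 present at 0.1 mM final.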

[18] = target: 5-hydroxytryptamine receptor 2A (Homo sapiens) (UniProt P28223); assay: 5-hydroxytryptamine receptor 2A (HTR2A) small molecule antagonists, cell-based qHTS assay (AID 1963586); also: nearly all actives have a fitted effect of over 45% in size
How it was run: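 CHO cells stably expressing human HTR2A were plated for 18 h at 37 C, then loaded with calcium dye for 1 h. Compounds were preincubated 5 min at room temperature before DOI (4 nM solution) was added. Kinetic fluorescence was read for 3 min.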

[19] = target: D(2) dopamine receptor (Homo sapiens) (UniProt P14416); assay: Dopamine D2 receptor (DRD2) small molecule antagonists, cell-based qHTS assay (AID 1963595; active = well fitted inhibition curve with a large enough effect in the signal ratio in the repeat runs, with a control signal flat; the % refers to the signal ratio)
How it was run: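 Readout: HTRF cAMP, cAMP-d2 competing with cellular cAMP for anti-cAMP cryptate, read after 1 h. Cells: DRD2-HEK293. Conditions: 0.1 mM Ro20-1724, 12 nM quinpirole, 200 nM NKH477, 30 min RT.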
% is scaled to controls: 0 for no effect and ±100 for the full control effect.

CC(C)(C)N
inactive: Potency [1] | Potency [2] | Potency [3] | outcome [4] | outcome [5] | Potency [6] | Potency [7] | Potency [8] | Potency [9] | Potency [10] | Potency [11] | Potency [12] | Potency [13] | Potency [14] | Potency [15] | Potency [16] | Potency [17]

Cn1cnc2ncnc(N)c21
inactive: Potency [1] | Potency [2] | Potency [3] | outcome [4] | outcome [5] | Potency [6] | Potency [7] | Potency [8] | Potency [9] | Potency [18] | Potency [11] | Potency [12] | Potency [13] | Potency [14] | Potency [15] | Potency [16] | Potency [17] | Potency [19]

Cc1c(NC(C)C)c(=O)n(-c2ccccc2)n1C
inactive: Potency [1] | Potency [2] | Potency [3] | outcome [4] | outcome [5] | Potency [6] | Potency [7] | Potency [8] | Potency [9] | Potency [10] | Potency [18] | Potency [12] | Potency [13] | Potency [15] | Potency [16] | Potency [17] | Potency [19]

CC(=O)Nc1ccc(S(=O)(=O)Nc2cc(C)on2)cc1
inactive: Potency [1] | Potency [2] | Potency [3] | outcome [4] | outcome [5] | Potency [6] | Potency [7] | Potency [8] | Potency [9] | Potency [10] | Potency [11] | Potency [12] | Potency [13] | Potency [14] | Potency [15] | Potency [19]

NC(=O)NS(=O)(=O)c1ccc(N)cc1
inactive: Potency [1] | Potency [2] | Potency [3] | outcome [4] | outcome [5] | Potency [6] | Potency [7] | Potency [8] | Potency [9] | Potency [10] | Potency [11] | Potency [12] | Potency [13] | Potency [15] | Potency [16] | Potency [17] | Potency [19]

C=CCCCCCCCCC(=O)OCC
inactive: Potency [1] | Potency [2] | Potency [3] | outcome [4] | outcome [5] | Potency [6] | Potency [7] | Potency [8] | Potency [9] | Potency [10] | Potency [11] | Potency [12] | Potency [13] | Potency [14] | Potency [15] | Potency [16] | Potency [17] | Potency [19]

NC[C@H]1O[C@H](O[C@H]2[C@H](O[C@@H]3O[C@H](CO)[C@@H](O)[C@H]3O)C(O)[C@H](N)C[C@@H]2N)[C@H](N)[C@@H](O)[C@@H]1O (some centres undefined)
inactive: activity change, negative = cytotoxicity [1] -6.49% [at 8.39 µM] | activity, positive = activation [2] -8.73% [at 8.39 µM] | activity change [3] -0.504% [at 5.22 µM, active compounds read high] | activation [4] -0.532% [at 6.97 µM] | activation [5] -0.0987% [at 5.23 µM] | activation [6] 0.817% [at 5.99 µM] | activation [7] -0.761% [at 5.99 µM] | activity change, negative = cytotoxicity [8] 26.1% [at 5.99 µM] | activity change, negative = cytotoxicity [9] 0.386% [at 5.99 µM] | activation [10] -3.27% [at 5.99 µM] | activation [11] -4.1% [at 7.02 µM] | activity, negative = inhibition [12] 1.47% [at 5.58 µM] | activation [13] 0.272% [at 6.97 µM] | activation [14] 4.47% [at 8.39 µM] | activity change, negative = inhibition [16] 7.44% [at 8.39 µM] | activity change, negative = inhibition [19] -1.87% [at 8.38 µM]
